Laboratory results as given in PubChem BioAssay (NCATS).
Values joined by “and” are separate entries in the source; they are usually repeats but may differ in a detail not shown here. Equal values may be shown once. Inconclusive results are not listed. Values without a mark were called inactive. Active and inactive are the calls of the source. Calls follow the shape of the dose curve; as a rule, active = well fitted cell-killing curve with a large enough effect; inconclusive = small, poorly fitted or top-dose-only effect, or effect the other way; inactive = no such curve, though single readings can be large or run the other way.

experiment: Viability qHTS for spleen associated tyrosine kinase inhibitor (SYKi) naive MV4-11 cells (AID 1963823); conditions: MV4-11 AML viability, CellTiter-Glo luminescence, 72 h; series mostly up to 45 µM; viability (% of control): at the top concentration; also: nearly all actives have a fitted effect of over 40% in size
Procedure, shortened: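 Seeding of 500 SYKi-naive MV4-11 cells per well onto pre-dispensed compounds preceded a 72 hr incubation at 37 C. Luminescent CellTiter-Glo signal, read after 10 min at room temperature, reflected viable cells.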
Potency is read from the fitted curve at half-maximal effect.

Row | SMILES | Potency | viability (% of control) [%]
1 | COc1cc(F)ccc1-c1ncnc(Nc2cccc(CS(C)(=N)=O)c2)n1 (centres undefined) | 1.16 µM (active) | –
2 | CC(C)(O)c1ccccc1CC[C@@H](SCC1(CC(=O)O)CC1)c1cccc(/C=C/c2ccc3ccc(Cl)cc3n2)c1 | – | 85.1
3 | CC(=O)N1CCC[C@H]1C(=O)N[C@@H](Cc1cnc[nH]1)C(=O)N[C@@H](CO)C(=O)N[C@@H](CS)C(=O)N[C@@H](CC(N)=O)C(N)=O | – | 78.9
4 | Nc1ccc(/C=C/C(=O)NCc2cc3cc(-c4ccc(C(=O)N5CCC(F)(F)CC5)cc4)cc(-c4ccc(F)cc4)c3o2)cn1 | 148 nM (active) and 184 nM (active) | –
5 | CN1CC(=O)N2[C@H](c3ccc4c(c3)OCO4)c3[nH]c4ccccc4c3C[C@@H]2C1=O | inactive | –
6 | COc1ccc2nc3n[nH]c(C)c3c(NCCOCCO)c2c1 | 18.4 µM (active) and 9.34 µM (active) | –
7 | CC(=O)c1cc2c(o1)C(=O)c1ccccc1C2=O | 1.18 µM (active) | –
8 | Cc1nc2cccc(N)c2c(=O)n1C1CCC(=O)NC1=O (centres undefined) | 0.209 µM (active) | –
9 | COC(=O)/C=C/C(=O)OC | – | 95
10 | C=CCCCCCCCCC(=O)O | – | 66.9
11 | COCCOC(=O)N1CCN(S(=O)(=O)c2cc(F)c(Oc3ccc(Cl)cc3)c(F)c2)C(C(=O)NO)C1 (centres undefined) | 5.9 µM (active) | –
12 | Cc1[nH]c2ccccc2c1CCNCc1ccc(/C=C/C(=O)NO)cc1 | 0.0295 µM (active) | –
13 | CCCCc1nc2cc(/C=C/C(=O)NO)ccc2n1CCN(CC)CC | 411 nM (active) and 525 nM (active) | –
14 | CCN(c1cc(C#CCN2CCOCC2)cc(C(=O)NCc2c(C)cc(C)[nH]c2=O)c1C)C1CCC(N(C)CCOC)CC1 (centres undefined) | inactive | –
